CYP2C9 inh = human CYP2C9 inhibition; P11712; CYP2C9 Supersomes, luciferin-H conversion, luminescence; inhibition, % at 5 µM; 20% of 96,000 active;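 active = blocking of liver enzyme CYP2C9 beyond about 50% at 5 µM, limit read from the data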
Target sequence (P11712 whole entry, looked up): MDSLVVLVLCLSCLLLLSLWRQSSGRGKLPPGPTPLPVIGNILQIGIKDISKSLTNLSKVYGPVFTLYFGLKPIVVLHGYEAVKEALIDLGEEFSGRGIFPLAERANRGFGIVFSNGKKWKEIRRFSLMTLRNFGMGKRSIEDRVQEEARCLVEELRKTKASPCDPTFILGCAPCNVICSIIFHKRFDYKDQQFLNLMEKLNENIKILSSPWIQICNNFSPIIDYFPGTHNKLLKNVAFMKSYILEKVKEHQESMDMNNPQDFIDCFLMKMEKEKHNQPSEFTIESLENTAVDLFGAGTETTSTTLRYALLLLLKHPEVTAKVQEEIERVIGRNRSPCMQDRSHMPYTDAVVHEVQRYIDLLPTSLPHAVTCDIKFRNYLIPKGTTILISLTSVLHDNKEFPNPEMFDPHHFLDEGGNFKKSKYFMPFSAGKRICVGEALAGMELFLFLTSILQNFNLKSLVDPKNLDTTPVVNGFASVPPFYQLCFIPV
CYP2C19 inhib = human CYP2C19 inhibition | P33261 | CYP2C19 Supersomes, luciferin-H EGE luminescence, 30 min | inhibition, % at 5 µM | 21% of 96,000 active | AID 778;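 active = CYP2C19 inhibition above a set limit at 5 µM in the primary screen, cut at about 50% in these data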;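 also: plate controls were negative control wells for no effect and 2.5 mM tranylcypromine positive control for full effect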
CYP2C9 activ = activators of human CYP2C9. 1.4% of 96,000 active. recombinant CYP2C9, luciferin-H conversion, luminescence; active compounds read high; factor 1 = untreated enzyme, 0 = blocked. activation factor at 5 µM;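 active = activation factor of 2 or more for CYP2C9 at a 5 µM dose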;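 also: 0 = sulfaphenazole-blocked wells and 1 = vehicle-only wells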
CYP2C19 act = cytochrome P450 2C19 (human) activation. P33261. recombinant CYP2C19, luciferin-H EGE luminescence; active compounds read high; 0 = fully inhibited enzyme, 1 = untreated enzyme. activation factor at 5 µM. 96,000 tested, under 10 active;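 active = activation factor of at least 2 at 5 µM in the primary screen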;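 also: 0 = wells with 2.5 mM tranylcypromine and 1 = vehicle-only wells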
Active calls of the source: *. Sampled rows, rich in hits. Any-hit rate of the full collection: about 31%.

SMILES	CYP2C9 inh	CYP2C19 inhib	CYP2C9 activ	CYP2C19 act
COC(=O)C1CCN(C(=O)COC(=O)Cc2c[nH]c3ccccc23)CC1	-31.0	-2.2	1.3	1
CC(C)(C)n1nnnc1CN1C2CCC1CC(NC(=O)Nc1ccccc1)C2 (stereo not given)	53.3*	8.1	0.5	0.9
CCCCNC(=O)CC1N=C2c3ccccc3N=C(SCC(=O)Nc3ccc(OC)cc3)N2C1=O (stereo not given)	59.7*	18.1	0.4	0.8
Cc1[nH]c2ccccc2c1C(c1ccccn1)N1CCC(C(N)=O)CC1 (stereo not given)	-6.3	50.7*	1.1	0.5
O=C(NCc1ccccn1)c1ccc(N2CCCC2=O)cc1	-12.1	-18.8	1.1	1.2
COc1ccc2nc(NC(=O)C3CCCN(S(=O)(=O)c4cccc5nsnc45)C3)sc2c1 (stereo not given)	85.6*	78.0*	0.1	0.2
Cc1ccc(-n2nnnc2SCc2nnc(-c3ccccc3Br)o2)c(C)c1	56.1*	66.1*	0.4	0.3
Cc1ccc(C)c(Cn2nnc3c(=O)[nH]c(C4CCCN(C(=O)CC(C)C)C4)nc32)c1 (stereo not given)	78.6*	60.9*	0.2	0.4
COC(=O)c1ccc(C(=O)OC)c(NC(=O)COC(=O)C2CC2C)c1 (stereo not given)	79.7*	77.7*	0.2	0.2
CCOC(=O)N1CCN(c2c(NCc3ccccc3OC)c(=O)c2=O)CC1	-6.1	-14.6	1.1	1.1
CC(C)C(=O)Nc1cccc(NC(=O)c2cc3ccccc3o2)c1	45.3	26.1	0.5	0.7
CC(C)(CS(=O)(=O)[O-])NC(=O)CC[N+](C)(C)CCO	-7.9	-12.9	1.1	1.1
COc1cccc(C(=O)NC2CCN(C(=O)N3CCCCC3)CC2)c1	5.5	7.4	0.9	0.9
O=C1c2ccccc2C(=O)N1CCCCCc1nc(-c2ccccc2)no1	40.5	5.6	0.6	0.9
C=CCSC1=C(C#N)C(c2ccccc2)CC(=O)N1 (stereo not given)	65.4*	80.1*	0.3	0.2
Cc1cc(NC(=O)CSc2nc(C(C)C)nc3ccccc23)no1	49.2	17.3	0.5	0.8
Cc1cccc(-c2nsc(SCC(=O)NCc3ccco3)n2)c1	67.8*	21.3	0.3	0.8
CCOC(=O)C1=C(Nc2ccc(C)cc2)CC(C)(O)C(C(=O)OCC)C1c1ccccc1 (stereo not given)	-6.9	2.7	1.1	1
COc1c(S(=O)(=O)n2nc(C)cc2C)ccc(Cl)c1Cl	-131.5	51.7*	2.3*	0.5
CCn1c(SCC(=O)N/N=C/C(C)=C/c2ccco2)nnc1-c1ccccc1	47.0	84.8*	0.5	0.2
CC(NCC(O)COCc1cccs1)C1CC2CCC1C2 (stereo not given)	15.8	29.7	0.8	0.7
CS(=O)(=O)N(CCc1ccccc1)CC(=O)N1CCN(Cc2ccc3c(c2)OCO3)CC1	-8.7	-8.5	1.1	1.1
CCOC(=O)CCS(=O)(=O)c1ccc(-c2ccc(S(=O)(=O)CCC(=O)OCC)cc2)cc1	-3.7	-20.1	1	1.2
O=C(NCCc1csc(-c2ccccc2)n1)c1cccs1	73.9*	-3.5	0.3	1
Nc1ccccc1S(=O)(=O)c1ccccc1N	-52.9	43.4	1.5	0.6
SMILES	CYP2C9 inh	CYP2C19 inhib	CYP2C9 activ	CYP2C19 act
CN1CCN(Cc2c(O)ccc3c(-c4ccccc4)cc(=O)oc23)CC1	19.3	53.5*	0.8	0.5
O=S(=O)(Nc1ccc2c(c1)nc1n2CCN(Cc2ccccc2)C1)c1ccc(Cl)cc1	97.9*	87.9*	0	0.1
Cc1c(C(=O)Nc2ccc3c(c2)OCO3)sc2ncn(CC(=O)N3CC(C)CC(C)C3)c(=O)c12 (stereo not given)	78.9*	23.4	0.2	0.8
CCCC(C)NC(=O)c1ccc(C2SCC(=O)N2Cc2ccco2)cc1 (stereo not given)	12.8	17.9	0.9	0.8
O=C(OCc1cc2ccccc2[nH]c1=O)c1ccccc1	44.0	58.8*	0.6	0.4
CCN1C(=O)c2ccccc2S(=O)c2ccc(C(=O)N3CCCC3)cc21 (stereo not given)	22.8	11.4	0.8	0.9
COc1ccccc1CNC(=O)c1csc(Cc2ccc(Cl)cc2)n1	56.2*	59.7*	0.4	0.4
CCOC(=O)C1CCN(C(=O)CSC2=NCCS2)CC1	9.1	59.4*	0.9	0.4
CCOC(=O)c1[nH]c(C)c(/C(O)=C2\C(=O)C(=O)N(CCCN(C)C)C2c2cccnc2)c1C (stereo not given)	3.6	-1.9	1	1
COC(=O)C1C(=O)c2c([nH]c(C(=O)OC3CCCC3C)c2C)CC1C (stereo not given)	56.1*	8.6	0.4	0.9
COc1ccc(-c2noc(CCCC(=O)NCCc3ccccc3)n2)cc1OC	48.2	47.4	0.5	0.5
CCOC(=O)/C=c1\s/c(=C\c2ccc3c(c2)OCCO3)c(=O)n1CC(=O)NCC1CCCO1 (stereo not given)	57.5*	73.4*	0.4	0.3
CC(=O)Nc1nc(C2COc3ccccc3O2)cs1 (stereo not given)	30.8	38.8	0.7	0.6
CC(C)(C)C(=O)Nc1ccnc(-c2cccnc2)n1	59.2*	83.2*	0.4	0.2
COc1ccc2c(=O)c(-c3ccccc3)c(C)oc2c1	11.8	18.9	0.9	0.8
COc1ccc(C(=O)Cn2c3ccccc3n3nc(CCC(=O)O)c(=O)nc23)cc1OC	-11.0	30.8	1.1	0.7
Cc1ccc(C23CC4CC(CC(C(=O)N5CCOCC5)(C4)C2)C3)cc1	56.7*	76.5*	0.4	0.2
CCCCn1nc2cc(C(=O)NCc3ccccc3OC)ccc2c1OCC	56.0*	46.9	0.4	0.5
C=CCNc1nc(C2(C)CC3(CC(C)(C)OC3=O)C(=O)O2)cs1 (stereo not given)	-22.7	79.4*	1.2	0.2
O=C(CCCCCN1C(=O)c2ccccc2C1=O)NCCc1nc2ccccc2[nH]1	91.3*	94.7*	0.1	0.1
N#Cc1nc(COc2ccccc2)oc1N1CCOCC1	0.1	23.9	1	0.8
O=C(Nc1ccncc1)Nc1ccccn1	67.7*	91.2*	0.3	0.1
CC(=O)C1=C(C)NC(=O)NC1c1ccc(OC2CCCC2)cc1 (stereo not given)	-8.0	32.5	1.1	0.7
CCOC(=O)N1CCN(S(=O)(=O)c2ccc(Br)s2)CC1	81.2*	87.9*	0.2	0.1
COc1ccc(OC)c(NC(=O)CN2C(=O)NC3(CCOc4ccccc43)C2=O)c1 (stereo not given)	44.2	56.8*	0.6	0.4
SMILES	CYP2C9 inh	CYP2C19 inhib	CYP2C9 activ	CYP2C19 act
O=C(NCc1ccc(F)cc1)C1CCN(S(=O)(=O)N2CCCCC2)CC1	6.7	-8.2	0.9	1.1
CCN(CC(=O)Nc1ccc2c(c1)OCCO2)c1nc(-c2cccnc2)nc2ccccc12	56.4*	65.8*	0.4	0.3
CCOC(=O)C1CCCN(C(=O)Cn2nc(Cc3cccnc3)c3ccccc3c2=O)C1 (stereo not given)	7.9	3.7	0.9	1
O=C(CCn1c(=O)[nH]c2ccsc2c1=O)N(CCc1ccccc1)Cc1ccccc1	65.4*	65.4*	0.3	0.3
CC1Cc2ccccc2N1S(=O)(=O)c1cccc(C(=O)NCCCO)c1 (stereo not given)	35.7	52.0*	0.6	0.5
CC(=O)N1CCc2cc(S(=O)(=O)CCC(=O)NCc3ccc4c(c3)OCO4)ccc21	-15.7	44.9	1.2	0.6
